Among the data in PubChem BioAssay (NCATS) are Potency values, retold here.

Records with an inconclusive call do not appear. Calls of active or inactive are those of the source. Calls follow the shape of the dose curve; as a rule, active = well fitted cell-killing curve with a large enough effect; inconclusive = small, poorly fitted or top-dose-only effect, or effect the other way; inactive = no such curve, though single readings can be large or run the other way.

A short description of experiment [1]: Quantitative High-Throughput drug screen in 47 multiple myeloma cell lines against the NCATS MIPE library collection: XG1_PLB cell viability assay (AID 1919866). Also: nearly all actives have a fitted effect of over 35% in size. In outline: (§1)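 Readout: median RLU from CellTiter-Glo after 5 min at room temperature. Preceding step was 48 h drug treatment of 500 cells/well at 37 °C, 5% CO2, with DMSO-only and media-only control wells.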

A short description of experiment [2]: Quantitative High-Throughput drug screen in 47 multiple myeloma cell lines against the NCATS MIPE library collection: UTMC2_PLB cell viability assay (AID 1919868). Also: nearly all actives have a fitted effect of over 55% in size. The conditions noted are these: CellTiter-Glo ATP luminescence, 48 h; viability (% of DMSO control): at 45.8 µM (top of the series). An outline of the steps:
as §1

The nature of experiment [3]: Quantitative High-Throughput drug screen in 47 multiple myeloma cell lines against the NCATS MIPE library collection: PE2_PLB cell viability assay (AID 1919869). Also: nearly all actives have a fitted effect of over 35% in size. An outline of the steps:
as §1

Experiment [4] in a line: Quantitative High-Throughput drug screen in 47 multiple myeloma cell lines against the NCATS MIPE library collection: PCM6_Riken cell viability assay (AID 1919870). Also: nearly all actives have a fitted effect of over 30% in size. An outline of the steps:
as §1

Experiment [5] is described as follows: Quantitative High-Throughput drug screen in 47 multiple myeloma cell lines against the NCATS MIPE library collection: RPMI8226_ATCC cell viability assay (AID 1919871). Also: nearly all actives have a fitted effect of over 30% in size. An outline of the steps:
as §1

Experiment [6] is described as follows: Quantitative High-Throughput drug screen in 47 multiple myeloma cell lines against the NCATS MIPE library collection: KMS28BM_JCRB cell viability assay (AID 1919874). Also: nearly all actives have a fitted effect of over 35% in size. In outline:
as §1

Experiment [7] can be described thus: Quantitative High-Throughput drug screen in 47 multiple myeloma cell lines against the NCATS MIPE library collection: KMS11_JCRBsus cell viability assay (AID 1919873). Also: nearly all actives have a fitted effect of over 50% in size. In outline:
as §1

Experiment [8] is described as follows: Quantitative High-Throughput drug screen in 47 multiple myeloma cell lines against the NCATS MIPE library collection: OPM2_DSMZ cell viability assay (AID 1919872). Also: nearly all actives have a fitted effect of over 30% in size. In outline:
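CellTiter-Glo luminescence (ATP) after 48 h compound exposure, 37C/5% CO2; 500 cells/well; MIPE 4.0 approved/investigational drugs pinned in; DMSO = 100%, media only = 0% viability.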

A short description of experiment [9]: Quantitative High-Throughput drug screen in 47 multiple myeloma cell lines against the NCATS MIPE library collection: VP6_DJ cell viability assay (AID 1919867). Also: nearly all actives have a fitted effect of over 40% in size. An outline of the steps:
as §1
Potency is read from the fitted curve at half-maximal effect.

As for `C[C@H](CCC(=O)O)[C@H]1CCC2C3C[C@H](O)[C@@H]4C[C@H](O)CC[C@]4(C)C3CC[C@@]21C` (some centres not stated), the Potency in experiment [1] was 18700 nM (active). Also, the Potency entry in [2], in experiment [3], in [4], in experiment [5] and in [6] was “inactive” throughout.

On to `C[C@H]1COc2c(N3CCN(C)CC3)c(F)cc3c(=O)c(C(=O)O)cn1c23`, for which the Potency result in experiment [1], in experiment [2], in [3], in [4], in [5] and in experiment [7] was “inactive” in each case.

In the case of `N#CNC(=NCCCCCCOc1ccc(Cl)cc1)Nc1ccncc1`, the Potency result in [1] and in [2] was “inactive” in each case. Further, the Potency in [4] is 1 nM (active); in experiment [5] it was 41.8 nM (active); in [8] it was 14.8 nM (active); in experiment [7], 2.6 nM (active); in [6] it was 105 nM (active).

On to `CN(C)c1ccc2cc(C(=O)N[C@@H](CCCN=C(N)CCl)C(=O)NCc3ccccc3)ccc2c1`, for which the Potency in experiment [1] was 1180 nM (active); in experiment [3], 8330 nM (active); in experiment [4], 4180 nM (active); in [5] it was 18700 nM (active); in experiment [8], 18700 nM (active); in experiment [7] it was 7430 nM (active). In [6], the Potency was 7430 nM (active).

As to `C[C@H](CCC(=O)O)[C@H]1CC[C@H]2[C@@H]3[C@H](O)C[C@@H]4C[C@H](O)CC[C@]4(C)[C@@H]3CC[C@]12C`, the Potency entry in experiment [1], in experiment [3], in experiment [4], in experiment [5], in [8] and in experiment [7] was “inactive” in each case.

Turning to `CC[C@H](CC[C@@H](C)[C@H]1CC[C@H]2[C@@H]3CC=C4C[C@@H](O)CC[C@]4(C)[C@@H]3CC[C@]12C)C(C)C`, the Potency result in experiment [1], in experiment [3], in experiment [4], in experiment [5], in experiment [8] and in experiment [7] was “inactive” throughout.

On to `COC(=O)[C@@H]1CC2=CC(=O)CC[C@]2(C)[C@@]23O[C@@H]2C[C@@]2(C)[C@H](CC[C@@]24CCC(=O)O4)[C@@H]13`, for which the Potency entry in [1], in experiment [3], in experiment [4], in experiment [5], in [8] and in experiment [7] was “inactive” throughout.

For the compound `CCOC(=O)C=C[C@H](C[C@@H]1CCNC1=O)NC(=O)[C@@H](CC(=O)[C@@H](NC(=O)c1cc(C)on1)C(C)C)Cc1ccc(F)cc1`, the Potency entry in [1], in experiment [3], in experiment [4], in experiment [5] and in experiment [8] was “inactive” each time.

As for `O=C1c2cccc(O)c2C(=O)c2c(O)cc(CO)cc21`, the Potency entry in experiment [1], in [3], in [4], in experiment [8], in experiment [7] and in experiment [6] was “inactive” throughout. For the same compound, the Potency in [5] is 16600 nM (active).

Take `CC(=O)OCC(=O)[C@@]12N=C(C)O[C@H]1C[C@H]1[C@@H]3CCC4=CC(=O)C=C[C@]4(C)[C@@H]3[C@@H](O)C[C@@]12C`: the Potency was 16600 nM (active) in experiment [1], 11800 nM (active) in experiment [4], 469 nM (active) in [5] and 935 nM (active) in experiment [7]. The Potency result in [3], in [8] and in experiment [6] was “inactive” each time.

`C[C@@H](Oc1ccc2[nH]nc(C=Cc3cnn(CCO)c3)c2c1)c1c(Cl)cncc1Cl`: the Potency is 93.5 nM (active) in experiment [1]; 148 nM (active) in experiment [3]; 4180 nM (active) in [4]; 1320 nM (active) in experiment [5]; 296 nM (active) in experiment [8]; 148 nM (active) in experiment [7]. For the same compound, the Potency in experiment [6] is 1180 nM (active).

As to `Nc1ccn(C2CO[C@H](CO)O2)c(=O)n1` (some centres not stated), the Potency result in experiment [1], in experiment [3], in experiment [4], in [5], in [8] and in experiment [7] was “inactive” throughout.

With `CCN(C(=O)c1c(O)c2c(Cl)cccc2n(C)c1=O)c1ccccc1`, the Potency entry in experiment [1], in experiment [3], in experiment [4], in [5], in [8] and in experiment [6] was “inactive” in each case.

In the case of `c1ccc(CNc2nc(NCc3ccccc3)c3ccccc3n2)cc1`, the Potency was 7430 nM (active) in experiment [1]; 10500 nM (active) in [2]; 11800 nM (active) in experiment [3]; 8330 nM (active) in experiment [4]; 11800 nM (active) in experiment [7]; 11800 nM (active) in [6].

Turning to `O=[N+]([O-])c1cn2c(n1)OC[C@@H](OCc1ccc(OC(F)(F)F)cc1)C2`, the Potency result in [1], in experiment [4], in [5], in [8], in experiment [7] and in experiment [6] was “inactive” in each case.

As to `CC1(C)CC(O)CC(C)(C)N1[O]`, the Potency result in [1], in [3], in [4], in [5] and in [7] was “inactive” in each case.

As for `Cc1onc(-c2ccccc2)c1C(=O)N[C@@H]1C(=O)N2[C@@H](C(=O)O)C(C)(C)S[C@@H]12`, the Potency entry in experiment [1], in experiment [4], in experiment [5], in experiment [8] and in [6] was “inactive” in each case.

Take `O=C(C=CC=Cc1ccc2c(c1)OCO2)N1CCCCC1`: the Potency in [9] is 2640 nM (active); in [5], 3720 nM (active). For the same compound, the Potency result in experiment [2], in experiment [3], in [4], in experiment [8] and in experiment [7] was “inactive” each time.

Take `COc1ccc(Nc2cc(-c3cnc(N)nc3)nc(N3CCOCC3)n2)cn1`: the Potency in experiment [1] was 2350 nM (active); in [3] it was 3320 nM (active); in [8], 7430 nM (active); in experiment [7], 469 nM (active).

`CS[C@H]1SC[C@@H]2C(=O)N(C)[C@H](C(C)C)C(=O)OC[C@H](NC(=O)c3cnc4ccccc4n3)C(=O)N[C@H](C)C(=O)N(C)[C@@H]1C(=O)N(C)[C@H](C(C)C)C(=O)OC[C@H](NC(=O)c1cnc3ccccc3n1)C(=O)N[C@H](C)C(=O)N2C`: the Potency in [9] was 1 nM (active); in experiment [2], 1 nM (active); in experiment [3], 1 nM (active); in experiment [4], 1 nM (active); in experiment [5], 10.5 nM (active); in [8], 8.3 nM (active). Further, in experiment [7], the Potency was 3.3 nM (active).
